GPR151 ag: activates the human receptor GPR151. Q8TDV0. PathHunter beta-arrestin GPR151 cells, luminescence. activation, % at 11.2 µM. actives 1% (n = 650,000); in the data active = activation above about 4.9%;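 also: 0% = median of compound wells and 100% = cells with positive control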
MITF primary: blocks human microphthalmia-associated transcription factor. O75030. inhibition, % at 2.6 µM. actives 0.91% (n = 650,000). AID 1259374. AlphaScreen MITF homodimerization, bead proximity signal; in the data active = inhibition above about 50%;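 also: 0% = vehicle wells with protein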
Target sequence (O75030 whole entry, looked up): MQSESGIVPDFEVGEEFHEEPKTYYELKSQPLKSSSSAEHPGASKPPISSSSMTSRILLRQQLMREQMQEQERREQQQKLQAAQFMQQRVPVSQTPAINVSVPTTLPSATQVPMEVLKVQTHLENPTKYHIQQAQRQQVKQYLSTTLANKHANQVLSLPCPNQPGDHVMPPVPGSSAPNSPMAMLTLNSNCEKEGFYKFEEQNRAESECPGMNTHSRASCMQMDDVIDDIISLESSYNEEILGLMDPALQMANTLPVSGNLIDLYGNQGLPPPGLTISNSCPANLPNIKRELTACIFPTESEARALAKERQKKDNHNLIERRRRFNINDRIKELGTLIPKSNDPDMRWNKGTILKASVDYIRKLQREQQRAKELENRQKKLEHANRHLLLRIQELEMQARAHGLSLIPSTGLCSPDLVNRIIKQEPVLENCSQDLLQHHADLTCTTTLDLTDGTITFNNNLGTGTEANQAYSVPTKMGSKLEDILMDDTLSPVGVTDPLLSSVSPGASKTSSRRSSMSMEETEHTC
FBW7 activator: activators of human E3 ligase FBW7; Q969H0; AlphaScreen FBW7–phospho-cyclin E peptide binding, activator screen; normalized activity (activation), % at 26.1 µM; actives 0.13% (n = 650,000); AID 1259310; in the data active = normalized activity above about 1.9%;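 also: purified mutant Fbw7 with reduced substrate affinity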
TEAD-YAP inh: TEAD-YAP interaction inhibition; actives 1.4% (n = 640,000); inhibition, % at 9.12 µM; AID 1259422; HEK-TIYL cells, TEAD-Gal4/YAP UAS-luciferase luminescence; in the data active = inhibition above about 32%;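 also: 0% = median of test compound wells and 100% = reference inhibitor wells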
GPR151 confirm: confirmation of human GPR151 activators; shares compounds with GPR151 ag; GPR151 PathHunter beta-arrestin cells, luminescence, 90 min; % of EA-reagent control over plate median; activation, % at 11.2 µM; 6,700 tested, under 10 active;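 active = mean percent activation across replicates above the confirmation screen cutoff of 4.91%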
GPR119 counter: counter-screen for GPR151 activators: effect on human GPR119. activation, % at 11.2 µM. shares compounds with GPR151 ag. actives 0.3% (n = 6,700). AID 1508611. GPR119 PathHunter beta-arrestin cells, luminescence, 90 min; 0 = compound-well median, 100 = enzyme-acceptor control;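 active = mean percent activation in the counterscreen above 29.09%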;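 also: counterscreen on off-target GPR119 to flag nonselective hits from the GPR151 activator screen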
* hit, by the source's call; · = not tested or not shown; ! = a repeat was not active. In the library only some 3.5% were active in any assay of this set; here they are far more common.

SMILES	GPR151 ag	MITF primary	FBW7 activator	TEAD-YAP inh	GPR151 confirm	GPR119 counter
Clc1ccc(Sc2ncnc3sc4c(c23)CCCC4)cc1	15*	-1	0	-5	0	-11
CN(C)c1ccc(N=Cc2ccc(N3CCOCC3)cc2)cc1	-1	0	0	-4	·	·
Cc1nn(C)c(C)c1-c1cncc(C(=O)NC2CCN(Cc3ccccc3)CC2)c1	5.5*	-7	0	2	1	-2
O=C(Nc1ccc(Cl)cc1Cl)c1cc2cc(Br)ccc2oc1=Nc1ccccc1	1	20	0	0	·	·
O=C1CC(c2nc3ccccc3n2Cc2ccccc2F)CN1c1ccccc1 (configuration not stated)	8.8*	-3	0	-11	0	-9
CCCc1ccc(S(=O)(=O)Nc2ccc3c(c2)CC(=O)N3C)cc1	4.9*	2	0	8	0	-17
COc1ccc(CCNc2nc(N3CCCC3)nc(N3CCCC3)n2)cc1OC	5.1*	18	0	-18	1	-8
O=C(/C=C/Nc1ccccc1F)c1ccc(Br)cc1	-2	23	1	-47	·	·
O=C(NCC1CCC2(CCN(C(=O)Cc3ccc4ccccc4c3)CC2)O1)c1ccccn1 (configuration not stated)	1	6	0	-7	·	·
CCOc1cc(CN2CCN(Cc3cccc(F)c3)CC2)ccc1OC	0	43	0	3	·	·
Cc1ccc(-c2csc(C(C#N)=C3CCCCC3)n2)cc1	5.4*	2	0	-62	0	-10
CCOc1ccc2[nH]c(C)c(CN(C)C)c(=O)c2c1	6.8*	-1	0	-4	0	4
CCCCn1c(CNC(=O)Cc2ccc(OC)cc2)nnc1SC(C)C(=O)Nc1sc2c(c1C(=O)OCC)CCC2 (configuration not stated)	-2	-7	0	-8	·	·
COc1cccc(C(=O)N2CCN3C(=O)[C@@H](Cc4ccc(O)cc4)NC(=O)[C@H]3C2)c1	0	-5	0	2	·	·
CO[C@@H]1COC(=O)[C@H](COCc2ccccc2)NC(=O)C/C=C/[C@@H](C)[C@H](OC)COC(=O)[C@H](C)NC(=O)C/C=C/C1C (some centres not stated)	4.9*	23	0	·	0	13
c1ccc(-c2ccc(CN3CCSCC3)cc2)cc1	0	12	0	-7	·	·
Cc1sc2c(c1C(=O)O)Nc1cc(Br)ccc1S2	1	9	0	-8	·	·
c1ccc(CCn2nnnc2C(c2ccncc2)N2CCc3ccccc3C2)cc1 (configuration not stated)	0	22	1	-1	·	·
Cc1c(-c2ccc(Cl)cc2)noc1C1CCN(CCc2ccccc2)CC1	8.2*	9	0	·	2	-1
CCCCCCOc1ccc(/C=N/n2cnnc2)cc1	6.8*	6	0	9	0	-3
COc1cc2c(cc1NC(=O)C/C(C)=N/NC=O)oc1ccccc12	13*	15	0	-6	0	0
Cn1c2c(c(=O)n(C)c1=O)C(c1cccc(F)c1)C1=C(CC(C)(C)CC1=O)N2 (configuration not stated)	18*	5	0	-5	1	9
COc1ccc(C2C=C(c3ccc(F)cc3)Nc3ncnn32)cc1OC (configuration not stated)	0	14	1	12	·	·
COc1ccc2c(-c3ccccc3)cc3nnnn3c2c1	5.3*	7	0	-4	0	-7
O=C(O)CCCc1nc(-c2ccccc2Cl)no1	1	24	0	-1	·	·
SMILES	GPR151 ag	MITF primary	FBW7 activator	TEAD-YAP inh	GPR151 confirm	GPR119 counter
CC(NCc1ccc(Cl)cc1)c1nc2ccccc2c(=O)[nH]1 (configuration not stated)	0	-11	0	-24	·	·
COC(=O)C1=C(C)NC(=S)NC1c1ccccc1OC (configuration not stated)	5.6*	-15	0	2	0	-4
CCOC(=O)C1=C(C)N(c2ccc(OCC)cc2)C(=O)/C1=C\c1ccccc1	-1	-8	0	-1	·	·
O=C(c1ccco1)N1CCN(C(=S)NCC2CCCO2)CC1 (configuration not stated)	6.4*	-10	0	9	0	-2
COc1ccc(C(=O)Oc2cc(N)n(S(=O)(=O)c3ccc(C)cc3)n2)cc1OC	6.3*	8	0	4	0	10
OCCOc1ccc(CN2CCN(Cc3ccc(F)c(F)c3)C(CCO)C2)cc1 (configuration not stated)	6.8*	15	0	8	-1	-14

Screening results as filed in PubChem BioAssay.
